Algae TAG accum: inducers of triacylglycerol accumulation in Chlamydomonas reinhardtii algae; Chlamydomonas reinhardtii TAG, Nile Red fluorescence, 72 h; calls only at 10 µM (by protocol); 0.84% of 44,000 active; call rule not given here;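 further: hits raise Nile Red signal meaning more stored TAG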
Starred values were filed as active, the others as inactive; i = inactive; + = active, no number. Shown is part of a subset that was picked to be rich in hits.

SMILES	Algae TAG accum
COc1ccc(CN2CCN(c3cccc(Cl)c3)CC2)cc1O	i
COc1cc(/C=C/[N+](=O)[O-])cc(Br)c1O	i
COc1ccc(CCN(C)Cc2ccc([N+](=O)[O-])o2)cc1OC	i
CCOc1ccc(CN2CCN(c3ccccc3C)CC2)cc1	+
OCC1CCCN1C1CC2CCC1C2 (centres undefined)	i
COc1cc(CN2CCN(C)CC2)cc(OC)c1	i
COc1cc(/C=C/[N+](=O)[O-])cc(I)c1O	i
O=[N+]([O-])c1ccccc1CN1CCN(Cc2ccccc2)CC1	i
COc1cccc(CN2CCN(Cc3ccccc3)CC2)c1	i
O=c1c2ccccc2nc(/C=C/c2ccc([N+](=O)[O-])o2)n1-c1ccccc1O	i
Cc1nc2ccc(I)cc2c(=O)n1-c1ccccc1F	i
Clc1ccc(N2CCN(Cc3ccc4c(c3)OCO4)CC2)cc1	+
CN1C(=O)N(C)C(=O)C(CCc2ccncc2)(Cc2ccccc2[N+](=O)[O-])C1=O	i
c1ccc(CCN2CCOCC2)cc1	i
CC(C)c1ccc(CC2(CCc3ccncc3)C(=O)NC(=O)NC2=O)cc1	i
CN1CCN(Cc2ccc([N+](=O)[O-])cc2)CC1	i
Oc1cccc(CN2CCN(c3ccccc3Cl)CC2)c1	i
Cc1cc(C)cc(N2C(=O)CC(=O)NC2=O)c1	i
Cc1ccccc1CN1C[C@@H]2C[C@@H](C1)c1cccc(=O)n1C2	i
OCCN1CCN(Cc2ccc(F)c(F)c2)CC1	i
O=[N+]([O-])c1ccc(CN2CCN(Cc3ccccc3F)CC2)cc1	+
CCOc1ccccc1N1CCN(Cc2ccc(OC)cc2)CC1	i
CCOc1cccc(CN2CCN(C)CC2)c1O	i
Cc1cccc(N2CCN(Cc3cccc([N+](=O)[O-])c3)CC2)c1C	i
O=C(Cc1ccccc1)N1CCN(Cc2ccc([N+](=O)[O-])cc2)CC1	i
SMILES	Algae TAG accum
CC(C)c1ccc(CN2CCN(CCO)CC2)cc1	+
CC(C)c1ccc(C(=O)CN(C)C)cc1	i
O=[N+]([O-])c1ccc(CN2CCN(Cc3ccccc3)CC2)cc1	+
COc1ccccc1N1CCN(Cc2ccc(N(C)C)cc2)CC1	i
CCOc1ccc(CN2CCN(c3ccc(OC)cc3)CC2)cc1	i
CCCCOc1ccc(CN2CCN(CC)CC2)cc1	i
Cc1ccc(S(=O)(=O)N2CCN(/C(N)=N\[N+](=O)[O-])CC2)cc1[N+](=O)[O-]	i
Cc1ccc(CN2CCN(c3ccccc3C)CC2)cc1	i
Oc1ccc(CN2CCN(c3cccc(Cl)c3)CC2)cc1	+
CSc1nc2ccccc2c(=O)n1-c1ccccc1	i
CN1CCN(Cc2cccc([N+](=O)[O-])c2)CC1	i
O=c1cccc2n1C[C@H]1C[C@H]2CN(Cc2cccc(Br)c2)C1	i
Fc1ccc(CN2CCN(c3cccc(Cl)c3)CC2)cc1	+
Cc1ccccc1N1CCN(Cc2ccc(Br)cc2)CC1	i
O=C(CN1CCOCC1)c1ccc2c(c1)OCCO2	i
COc1ccc(N2CCN(Cc3ccc(Cl)cc3)CC2)cc1	+
COc1ccccc1CN1CCN(c2ccccc2Cl)CC1	i
COc1ccc(CCN(C)Cc2ccc([N+](=O)[O-])cc2)cc1OC	+
COc1ccc(CN2CCN(c3ccccc3)CC2)cc1O	i
Clc1ccc(CN2CCN(Cc3ccc4c(c3)OCO4)CC2)cc1	i
Brc1ccc(CN2CCN(c3ccccc3)CC2)cc1	+
Fc1ccc(CN2CCN(c3cccc(Cl)c3)CC2)c(F)c1	i
Nc1ccc(Br)cc1C(=O)c1ccccc1F	i
Cc1cccc(-n2c(/C=C/c3ccc([N+](=O)[O-])cc3)nc3ccccc3c2=O)c1	i
Cc1ccc(CN2CCN(C)CC2)cc1	i
SMILES	Algae TAG accum
C#CCSc1nc2ccccc2c(=O)n1-c1ccc(C)cc1	i
COc1ccc(CN2CCN(c3ccccc3C)CC2)c(OC)c1	i
O=c1cccc2n1C[C@H]1C[C@H]2CN(Cc2c(F)cccc2Cl)C1	i
Clc1cccc(CN2CCN(Cc3ccc4c(c3)OCO4)CC2)c1	i
CCOc1ccc(CN2CCN(c3ccc(F)cc3)CC2)cc1	+
CCN1CCN(Cc2ccsc2)CC1	i
COc1ccc(CCN(C)Cc2cccc([N+](=O)[O-])c2)cc1OC	i
COc1ccc(CCNCc2ccc([N+](=O)[O-])cc2)cc1OC	i
COc1ccccc1N1CCN(Cc2ccc(Cl)c(Cl)c2)CC1	i
Cc1ccccc1N1CCN(Cc2ccc(F)cc2)CC1	+
Cc1c(C(N)=O)c2nc3c(c(-c4ccccc4)c2n1Cc1ccccc1)CCC3	i
Fc1ccc(N2CCN(CCc3ccccc3)CC2)cc1	+
Cc1ccc(CN2CCN(CCO)CC2)cc1	+
COc1cccc(CN2CCN(C)CC2)c1O	i
CC(C)c1ccc(CN2CCN(c3ccccc3)CC2)cc1	i
Clc1cccc(N2CCN(Cc3ccccc3Cl)CC2)c1	i
O=c1c2ccccc2nc(Cc2ccccc2)n1-c1cccc([N+](=O)[O-])c1	i
Cc1ccccc1N1CCN(Cc2ccc(N(C)C)cc2)CC1	i
COc1cc(CN2CCN(Cc3ccccc3)CC2)cc(OC)c1	+
CCN1CCN(Cc2ccc([N+](=O)[O-])cc2)CC1	i
Cc1ccccc1CN1CCN(c2cccc(C)c2C)CC1	i
CCOc1cc(CN2CCN(c3ccccc3C)CC2)ccc1O	i
Cc1ccc(CN2CCN(c3cc(C)ccc3C)CC2)cc1	i
COc1ccccc1N1CCN(Cc2ccc(F)cc2)CC1	+
COc1ccccc1N1CCN(Cc2ccc(F)c(Br)c2)CC1	i
SMILES	Algae TAG accum
Nc1ccc(F)cc1C(=O)c1ccccc1	+
Cc1ccc(CN2CCN(CCO)CC2)c(C)c1	i
Cc1ccc([C@H]2NCC[C@@]3(O)CCCC[C@H]23)cc1	i
N/C(=N/[N+](=O)[O-])Nc1ccc(NC(=O)C2CCCCC2)cc1	i
COc1cccc(CN2CCN(c3cccc(Cl)c3)CC2)c1	i
Cc1cccc(N2CCN(Cc3ccccc3)CC2)c1C	i
CC1CCN(c2cc(N3CCNCC3)c([N+](=O)[O-])cc2F)CC1	i
CSc1ccc(CN2CCN(c3ccccc3C)CC2)cc1	i
OCCN1CCN(Cc2ccc(Cl)cc2)CC1	i
C=CCOc1ccccc1CN1CCN(CC)CC1	i
CCC(C)N1CCN(Cc2ccc([N+](=O)[O-])cc2)CC1 (centres undefined)	+
O=C(NCc1ccc(Cl)c(Cl)c1)C(Cl)(Cl)Cl	i
CCOc1ccccc1N1CCN(Cc2cccc(OC)c2)CC1	i
OCCN1CCN(Cc2ccc(F)cc2)CC1	i
CC1CCCC(NC2CCC(O)CC2)C1 (centres undefined)	i

Source: PubChem BioAssay (DiRusso Lab, Biochemistry Department, University of Nebraska)
